# The list is not random: actives were taken first. Their share in the collection is about 2.9%.
# CRFR2-BP antag: blocks CRF-induced signaling of the CRF-BP/CRF-R2 complex; HEK293 CRF-R2/CRF-BP, CRF-induced calcium fluorescence; inhibition, % at 11.8 µM; 350,000 compounds, 0.59% hits; AID 588475;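 active means inhibition of the ligand-induced calcium signal above about 50% at the single tested concentration, limit read from the data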
# MEKK2wt PB1 HTS: raises or lowers MEK5 binding to wildtype human MEKK2 PB1 domain | binding response (% of control), % at 10 µM | Q9Y2U5 | bead flow cytometry, Alexa488-MEK5 binding to MEKK2 WT; actives lie on both sides | AID 1531 | 290,000 compounds, 1.1% hits; in the data active means binding response below about 67% or above about 130%
# ABCB6 inh 2: blocks the human ABCB6 transporter | K562-ABCB6 porphyrin accumulation, flow cytometry, 1 h; hits give low values | fluorescence ratio to DMSO, % at 10 µM | Q9NP58 | 360,000 compounds, 0.19% hits | AID 602162;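 active means fluorescence ratio to DMSO below 75%, the collection mean minus 3 SD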;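 further: signal is porphyrin accumulated inside mitochondria; 100% equals median channel fluorescence of DMSO control wells; lower ratio means ABCB6 inhibition with less porphyrin fluorescence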
# MEKK3 PB1 HTS: MEKK3-MEK5 PB1 interaction, increase or decrease; Q99759; bead-based flow cytometry, Alexa488-MEK5 binding to MEKK3; actives lie on both sides; 0 = blocked by unlabeled MEK5, 100 = vehicle; binding response (% of control), % at 10 µM; 290,000 compounds, 1.4% hits; AID 1529;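 active means binding response more than 3 SD above or below the average of its plate-row segment, actives on both sides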;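 further: Alexa488 bead fluorescence after subtracting the streptavidin-only scavenger bead signal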
# Target sequence (Q99759 whole entry, looked up): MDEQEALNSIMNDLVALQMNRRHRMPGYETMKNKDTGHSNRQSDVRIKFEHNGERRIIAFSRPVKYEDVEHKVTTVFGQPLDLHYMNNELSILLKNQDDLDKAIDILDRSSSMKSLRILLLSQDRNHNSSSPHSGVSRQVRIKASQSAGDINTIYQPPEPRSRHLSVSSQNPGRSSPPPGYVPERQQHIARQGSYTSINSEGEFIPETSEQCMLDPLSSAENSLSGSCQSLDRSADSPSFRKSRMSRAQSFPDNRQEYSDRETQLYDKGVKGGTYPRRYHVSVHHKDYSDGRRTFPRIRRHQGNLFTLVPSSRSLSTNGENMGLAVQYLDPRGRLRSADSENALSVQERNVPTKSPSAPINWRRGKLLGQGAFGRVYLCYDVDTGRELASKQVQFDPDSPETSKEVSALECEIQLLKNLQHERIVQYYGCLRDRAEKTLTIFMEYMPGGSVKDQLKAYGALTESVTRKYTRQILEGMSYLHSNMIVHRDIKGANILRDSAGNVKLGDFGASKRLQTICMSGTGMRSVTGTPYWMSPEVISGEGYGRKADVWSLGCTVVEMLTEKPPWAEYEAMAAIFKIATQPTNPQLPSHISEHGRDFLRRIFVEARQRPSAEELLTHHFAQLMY
# MEKK2mut PB1 HTS: signal of MEK5 binding to mutant human MEKK2 PB1 domain. percent response, % at 10 µM. 290,000 compounds, 0.35% hits. AID 1530. bead flow cytometry, Alexa488-MEK5 binding to MEKK2 mutant; in the data active means percent response above about 24%, passing the limit was not always enough
# CRFBP-R2 agonist: agonists of human CRF-binding protein/CRF-R2 receptor complex; AID 588473; HEK293 CRF-R2/CRF-BP, calcium dye fluorescence (FLIPR); percent of saturating CRF peptide response; 350,000 compounds, 0.46% hits; activation, % at 13.2 µM;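 active means activation of at least 50%, plus an integration ratio under a set limit after plate pattern correction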;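 further: plate controls were neutral control wells without compound for no effect and CRF at EC100 for full effect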
# * marks the source's active call; other numbers are inactive results; i = inactive; x = no result shown; [ ] = dose if it differs, or a comment.
SMILES,CRFR2-BP antag,MEKK2wt PB1 HTS,ABCB6 inh 2,MEKK3 PB1 HTS,MEKK2mut PB1 HTS,CRFBP-R2 agonist
CCN1/C(=C/C=C/c2oc3ccc4ccccc4c3[n+]2CC)Oc2ccc3ccccc3c21,-219,x,x,x,x,153*
CN(C(=O)c1c(Br)cnn1C)C12CC3CC(CC(C3)C1)C2,x,109,x,144*,0,x
COC(=O)C1=C(C)N(Cc2ccccc2)C(=O)N[C@H]1CCc1ccccc1,82*,104,104,105,2,0
O=C(N/N=C/c1ccc(OC(=O)c2ccc(Br)cc2)cc1)c1ccncc1,-2,61*[inhibitor],98,66*[inhibitor],-41,-1
Cc1ccc(C(=O)NCCCNC(=O)Cc2ccc(Cl)cc2)cn1,6,x,98,x,x,-1
Cc1cc(N2CCCC2)c(F)cc1/C=C\[N+](=O)[O-],-74,84,128,103,-8,120*
O=C1/C(=C/C=C/c2ccco2)SC(=S)N1c1ccc(O)cc1,-16,62*[inhibitor],108,87,-22,1
O=[N+]([O-])c1ccc(NS(=O)(=O)N2CCOCC2)cc1,-20,x,96,x,x,7
CCOC(=O)c1nnn(CC(=O)N2N=C(c3ccccc3)CC2c2ccccc2)c1C(=O)OCC (stereo not drawn),71*,103,100,114,4,-1
CC(=NNC(=O)c1ccncc1)c1ccc2ccccc2c1O,-328,x,102,x,x,297*
CCN(CC(=O)NCc1ccc(Cl)cc1)C(=O)CCc1ccccc1O,1,103,104,100,3,-2
CCOC(=O)c1sc2nc(C)n(CC(=O)NCC3CCCO3)c(=O)c2c1C (stereo not drawn),58*,104,94,103,4,0
O=C(O)c1cnnc2ccccc12,-9,x,97,x,x,3
CCOC(=O)C1CCN(CCCSc2ccc(C)cc2)CC1,-23,107,102,104,3,3
CN(Cc1ccccc1)S(=O)(=O)c1ccccc1Br,27,x,101,x,x,-4
CC(C)(C)OC(=O)N1CCCC(C(=O)Nc2cccc(C(=O)NCCCCc3ccccc3)c2)C1 (stereo not drawn),6,x,95,x,x,1
CCC(c1nnc(SCC(=O)Nc2cccc(S(N)(=O)=O)c2)n1Cc1ccccc1)N(C)C (stereo not drawn),7,108,103,105,7,0
Cc1ccc2c(c1)C(c1ccc(F)cc1)N(C(=O)c1ccccc1Br)CC(=O)N2 (stereo not drawn),-1,101,97,102,4,0
Cc1nn(C(=O)c2c(-c3ccccc3)noc2C)c(C)c1N=Nc1cc(C(F)(F)F)cc(C(F)(F)F)c1,53*,102,98,104,9,5
CCCN1CCc2c(sc(NC(=O)c3ccc(S(=O)(=O)N4CCCC4)cc3)c2C(N)=O)C1,-54,106,111,105,4,62*
COc1cc(/C=C2\Oc3cc(O)ccc3C2=O)ccc1O,-58,110,113,93,7,71*
CC(C)n1cc(/C=C/c2cc[n+](C)cc2)c2ccccc21,-42,106,i,98,-3,58*
CC(C)c1ccc(NC(=S)NN2CCOCC2)cc1,50*,115,107,101,11,83*
O=C(CCN1CCCCC1)c1ccccc1,-8,100,100,100,4,0
CCN1CCN(CCCNC(=O)c2ccc(/C=C3/Sc4ccccc4N(Cc4ccccc4F)C3=O)cc2)CC1,4,177*,101,102,40,-1
SMILES,CRFR2-BP antag,MEKK2wt PB1 HTS,ABCB6 inh 2,MEKK3 PB1 HTS,MEKK2mut PB1 HTS,CRFBP-R2 agonist
COc1cc(S(=O)(=O)Nc2ccc(C)cc2)ccc1N=Cc1c(C)c(C#N)c(=O)n(C)c1O,-102,99,99,105,-4,80*
O=C(CSc1nnc(-c2cccs2)n1C1CC1)NCC1CCCO1 (stereo not drawn),-5,x,94,x,x,1
CC1(c2ccc(Cl)cc2)NC(=O)N(CC(=O)N2CCc3ccccc32)C1=O (stereo not drawn),-50,x,98,x,x,82*
Cc1ccc(S(=O)(=O)c2cc3c(=O)n4ccccc4nc3n(Cc3ccco3)c2=N)cc1,-2,x,94,x,x,66*
CC(C)(C)c1ccc(CC(=O)N2CCC2(C)C(=O)NS(=O)(=O)c2ccc(Cl)s2)cc1 (stereo not drawn),x,x,94,x,x,x
O=C(NCCN1C(=O)S/C(=C\c2cccs2)C1=O)[C@H](Cc1ccccc1)N1C(=O)c2ccccc2C1=O,x,99,x,107,-1,x
Cc1ccc(S(=O)(=O)N2CCC(C(=O)NCCc3ccc(S(N)(=O)=O)cc3)CC2)cc1,10,100,106,98,1,-1
c1ccc(-c2ccc(-c3ccncn3)cc2)cc1,2,x,99,x,x,-3
CC(=O)O/N=C/c1c(N2CCOCC2)n(C)c2ccccc12,-2,100,52*,99,2,-2
NC(=O)C1CCN(CC(O)COc2ccc(-c3ccccc3)cc2)CC1 (stereo not drawn),11,111,98,100,2,-1
COc1ccccc1NS(=O)(=O)c1ccc(C)c(C(=O)NCCCN2CCCC2=O)c1,5,x,96,x,x,1
CC(=O)c1cc(NC(=O)c2ccc(C)cc2)c(=O)oc1C,7,101,106,107,1,-2
CCOC(=O)Nc1ccc2c(c1)N(C(=O)CCN(CC)CC)c1ccccc1S2=O (stereo not drawn),8,108,99,103,2,1
CN(c1ccc(C(=O)N2CCN(Cc3ccc4c(c3)OCO4)CC2)cc1)S(=O)(=O)c1ccccc1,68*,101,96,97,5,-3
CCOc1ccc(N2CC(C(=O)NCc3nnnn3-c3ccc(C)c(C)c3)CC2=O)cc1 (stereo not drawn),54*,107,107,103,3,0
COc1ccc(Cl)cc1NC(=O)C1(c2cccs2)CCOCC1,11,110,100,113,6,-1
CCn1ccnc1CN(C)C(=O)C1CCC(=O)N(Cc2cccc(C(F)(F)F)c2)C1 (stereo not drawn),1,100,103,93,1,-2
COc1ccc(NC(=O)C2(C)Cc3c(-c4ccc(NC(C)=O)cc4)ccnc3O2)cc1OC (stereo not drawn),x,x,79,x,x,x
CN(C)CCCNC(=O)C[C@H]1C[C@H](C(=O)N2CCOCC2)[C@@]2(C)c3[nH]c4ccc(Cl)cc4c3CCN2C1=O,95*,x,99,x,x,1
Cc1ccccc1OCC(=O)OCC(=O)c1c[nH]c2ccccc12,87*,x,91,x,x,1
CCc1ccc(Nc2nnc(SC(C)C(=O)NC3CC3)s2)cc1 (stereo not drawn),79*,x,96,x,x,1
Cc1ccc(CNC(=O)CCC(=O)c2cccs2)cc1,59*,98,100,99,-3,1
O=C(c1cccc(NS(=O)(=O)c2cccc(F)c2)c1)N1CCCC1,0,100,103,102,-1,-1
